Activity calls are given as the source filed them. How the source made its calls: active means hit-call score of the fitted dose curve at least 0.9, where 1 is the maximum; inactive means score below 0.9.
What follows are molecules tested against human Flt-1 (VEGFR1) (FLT1) Receptor Tyrosine Kinase, FLT1 (gene 2321) (UniProt P17948) (assay: ERF_FR_ENZ_hFLT1: Eurofins (ERF) Enzymatic Radiometric [Km ATP] KinaseProfiler LeadHunter Assay for human Flt-1 (VEGFR1) (FLT1) Receptor Tyrosine Kinase).
Description: ERF_FR_ENZ_hFLT1 is a biochemical, single-readout assay that uses extracted gene-proteins in a cell-free assay. Measurements were taken 0.25 hour after chemical dosing in a 96-well plate. See Flt-1 (VEGFR1) Human RTK Kinase Enzymatic LANCE Assay [Km ATP], Cerep.ERF_FR_ENZ_hFLT1 is an assay component calculated from the ERF_FR_ENZ_hFLT1 assay. It is designed to measure enzyme activity using a type of enzyme reporter as detected by fluorescence intensity with LANCE technology.Data from the assay component ERF_FR_ENZ_hFLT1 was analyzed at the assay endpoint, ERF_FR_ENZ_hFLT1, in the positive analysis fitting direction relative to DMSO as the negative control and baseline of activity. Using a type of enzyme reporter, loss-of-signal activity can be used to understand changes in enzymatic activity as they relate to gene FLT1. To generalize the intended target to other relatable targets, this assay endpoint is annotated to the kinase intended target family, where the subfamily is receptor tyrosine kinase.
Flt1 (h) is incubated with 8 mM MOPS pH 7.0, 0.2 mM EDTA, 250 uM […], 10 mM MgAcetate and [g- 33P]-ATP (specific activity and concentration as required). The reaction is initiated by the addition of the Mg/ATP mix. After incubation for 40 minutes at room temperature, the reaction is stopped by the addition of phosphoric acid to a concentration of 0.5%. […]

Chain of human Flt-1 (VEGFR1) (FLT1) Receptor Tyrosine Kinase, FLT1 (gene 2321) (P17948 whole entry, looked up): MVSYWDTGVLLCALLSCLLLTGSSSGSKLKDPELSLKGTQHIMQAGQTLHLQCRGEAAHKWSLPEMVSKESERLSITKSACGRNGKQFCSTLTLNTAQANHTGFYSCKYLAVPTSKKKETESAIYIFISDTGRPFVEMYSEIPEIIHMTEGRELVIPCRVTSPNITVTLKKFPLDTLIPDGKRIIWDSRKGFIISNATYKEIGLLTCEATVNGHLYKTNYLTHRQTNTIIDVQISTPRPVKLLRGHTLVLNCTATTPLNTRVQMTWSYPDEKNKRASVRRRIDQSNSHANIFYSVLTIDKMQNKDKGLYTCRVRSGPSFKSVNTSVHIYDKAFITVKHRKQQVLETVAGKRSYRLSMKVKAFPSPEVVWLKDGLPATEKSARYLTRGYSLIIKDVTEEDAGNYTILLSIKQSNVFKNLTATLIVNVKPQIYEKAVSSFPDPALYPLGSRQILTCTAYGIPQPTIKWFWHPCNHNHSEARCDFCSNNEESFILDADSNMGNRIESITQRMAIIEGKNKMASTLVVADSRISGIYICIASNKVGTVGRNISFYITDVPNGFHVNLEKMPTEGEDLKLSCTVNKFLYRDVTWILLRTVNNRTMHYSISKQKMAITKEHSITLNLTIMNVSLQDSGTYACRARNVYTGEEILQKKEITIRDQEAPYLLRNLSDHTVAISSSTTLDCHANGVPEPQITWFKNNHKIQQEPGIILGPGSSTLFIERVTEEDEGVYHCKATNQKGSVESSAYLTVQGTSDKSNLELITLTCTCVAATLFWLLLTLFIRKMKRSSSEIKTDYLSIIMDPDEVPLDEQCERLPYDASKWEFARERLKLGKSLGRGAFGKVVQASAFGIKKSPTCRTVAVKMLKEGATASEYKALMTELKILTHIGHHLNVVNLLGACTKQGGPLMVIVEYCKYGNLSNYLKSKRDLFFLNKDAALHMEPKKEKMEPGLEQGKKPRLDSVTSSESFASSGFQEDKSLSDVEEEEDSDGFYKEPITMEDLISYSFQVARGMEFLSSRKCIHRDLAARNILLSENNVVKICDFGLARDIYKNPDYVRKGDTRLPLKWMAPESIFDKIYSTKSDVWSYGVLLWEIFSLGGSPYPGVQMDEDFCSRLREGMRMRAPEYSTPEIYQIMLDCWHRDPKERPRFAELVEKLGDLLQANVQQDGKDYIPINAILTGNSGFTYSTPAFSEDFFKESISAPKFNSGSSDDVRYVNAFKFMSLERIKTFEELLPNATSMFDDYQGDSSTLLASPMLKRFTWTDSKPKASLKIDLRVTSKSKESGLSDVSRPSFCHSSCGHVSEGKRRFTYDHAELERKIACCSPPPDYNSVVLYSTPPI

Row | SMILES | outcome
1 | O=C(/C=C/c1ccc(O)cc1)CC(=O)/C=C/c1ccc(O)cc1 | inactive

Source: PubChem BioAssay AID2284087 (EPA ToxCast)
